IDE cell activ: boosts human insulin-degrading enzyme activity in HEK cells; P14735; activation, % at 5.96 µM; AID 493087; 340,000 compounds, 0.073% hits; FAbeta-B cleavage, fluorescence polarization; 0% vehicle, 100% cell-free pure enzyme wells;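 active = activation above the mean of all tested compounds plus 3 SD, set per screening campaign, cut at about 17% in these data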
Granule exo inh: lytic granule exocytosis inhibition; TALL-104 LAMP-1 surface exposure, flow cytometry; cells stimulated with thapsigargin and PMA; inhibition, % at 10 µM; 360,000 compounds, 0.66% hits; AID 651702;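 active = inhibition above about 55%, limit read from the data; inconclusive = no clear call, values can overlap the other calls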
SKKanGAS inh: blocks kanamycin growth of S. pyogenes SKKanGAS strain. BacTiter-Glo, 6 h. inhibition, % at 7.5 µM. 300,000 compounds, 1.3% hits;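 active = mean replicate score, as percent of positive control median, at least 50; inconclusive = mean below 50 but one replicate at or above 50; inactive = mean and every replicate below 50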;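 also: strain carries kanamycin resistance gene driven by streptokinase promoter and grows in 40 µg/ml kanamycin; loss of luminescence reflects streptokinase promoter inhibition or plain growth inhibition; 0% = median of DMSO wells and 100% = positive control at its reference dose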
PP5 primary: inhibitors of human protein phosphatase 5 (PP5). P53041. 320,000 compounds, 0.18% hits. inhibition, % at 6.7 µM. purified PP5c, OMFP substrate fluorescence;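 active = inhibition above the campaign's mean inhibition across all tested compounds plus 3 SD, cut at about 9.5% in these data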;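 also: 0% = DMSO only and 100% = 100 µM cantharidin control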
IDE inh: cellular human IDE inhibition; P14735; HEK cells, FAbetaB cleavage, fluorescence polarization; inhibition, % at 5.59 µM; 320,000 compounds, 0.41% hits;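 active = percent inhibition above the average of all tested compounds plus 3 SD, set per screening campaign, cut at about 16% in these data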;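 also: IDE supplied by intact live HEK cells; FP after avidin binding of uncleaved biotin substrate so inhibition keeps polarization high; 0% = DMSO wells and 100% = 60 µM reference IDE inhibitor Ii1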
PP1 inh: counter-screen for PP5 inhibitors: inhibitors of human PP1-alpha; purified PP1alpha, OMFP fluorescence; 320,000 compounds, 0.9% hits; AID 2235; inhibition, % at 6.7 µM;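 active = inhibition above the mean inhibition of all tested compounds plus 3 SD, computed separately for each screening campaign, cut at about 15% in these data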
Numbers without * were called inactive; ? = inconclusive; / = not tested or not shown. Hits are enriched below; roughly 2.8% of the tested compounds scored in any of these assays.

SMILES	IDE cell activ	Granule exo inh	SKKanGAS inh	PP5 primary	IDE inh	PP1 inh
CC1=NN(C(=O)Cc2ccc([N+](=O)[O-])cc2)C(O)(c2ccccc2)C1 (centres undefined)	-4.3	3.5	-6.0	1.5	1.3	-3.1
CCCCCC(=O)N1CCCCC1	2.0	-5.9	2.8	-0.8	-2.3	-1.7
COc1cccc2[nH]c3ccccc3c(=O)c12	5.0	-0.7	-3.7	0.7	6.9	-3.5
CCCCC1=CC2=C(c3ccco3)C(=O)C(C)(OC(=O)c3ccc(OC)cc3)C(=O)C2=CN1c1ccc(OC)cc1 (centres undefined)	1.4	24.3	1.0	2.5	7.4	15.7*
O=C1CC2(CCCC2)CC(=O)N1c1ccccc1	30.2*	1.5	11.1	-0.9	-0.9	-1.6
N=c1c(C(=O)NCc2ccco2)cc2c(=O)n3ccccc3nc2n1CCc1ccccc1	-3.9	18.9	6.2	1.8	4.8	5.6
O=C(OCc1cc(=O)n2ccsc2n1)c1ccc(OC(F)F)cc1	1.1	-2.4	/	/	/	/
CC(=O)c1ccc(OC(C)C)c(Cc2c(O)nc(N)[nH]c2=O)c1	3.2	3.1	-0.7	1.6	2.4	-2.6
COc1cc2c(cc1OC)C(=O)C(Br)CC2 (centres undefined)	/	100.4*	/	/	/	/
O=C(N/N=C\c1ccc(O)c([N+](=O)[O-])c1)C1COc2ccccc2O1 (centres undefined)	3.0	1.3	-5.0	2.0	8.8	-1.0
CC1Oc2cc3oc4c(O)c(O)ccc4c(=O)c3c(O)c2C1(C)C (centres undefined)	-2.3	13.8	52.7*	6.2	-1.7	-2.5
Cc1ccc2c(c1)=C(c1sc(N(C)c3ccc(O)cc3)nc1O)C(=O)N=2	4.3	17.9	80.3*	-0.3	4.7	5.7
O=C(Cc1ccc(Br)cc1)Nc1nc2ccccc2[nH]1	2.8	-1.6	57.0*	-1.4	-4.1	-8.4
CCCOC(=O)c1ccc(Oc2cn[nH]c2-c2ccc(O)cc2O)cc1	4.0	20.1	75.9*	3.2	-1.0	3.4
Cc1ccc(S(=O)(=O)N2[C@@H](c3ccccc3)C(C(=O)O)=CC[C@H]2c2ccc(C(C)C)cc2)cc1	-3.1	-4.3	/	4.4	-1.8	15.4*
CC(C)CCn1c(=O)c(C(=O)N/N=C/c2cccc(F)c2)c(O)c2ccccc21	4.3	-4.9	80.7*	1.1	0.5	-0.9
COc1ccc(C(=O)c2c(C(F)(F)F)oc3c2C(=O)c2ccccc2C3=O)cc1	0.9	24.8	97.0*	4.0	0.2	0.6
CCOc1nc(-c2ccc(Cl)cc2)nc2ccccc12	5.5	-2.1	3.8	-0.2	5.4	2.7
O=C(Nc1nnc(C2=COCCO2)o1)c1ccc(F)cc1	3.0	-2.7	24.5	3.4	-2.7	0.7
Cc1cc([N+](=O)[O-])cc(/C=N\NC(=O)C2COc3ccccc3O2)c1O (centres undefined)	3.3	0.8	105.6*	1.3	1.8	5.0
CC(=O)Nc1ccc(Cc2ccc3[nH]c(=O)cc(C)c3c2)cc1	/	/	-5.4	2.5	5.3	4.1
O=C(OCN1C(=O)c2ccccc2C1=O)c1cc(S(=O)(=O)N2CCOCC2)ccc1F	6.7	4.5	/	/	/	/
O=C(Nc1ccc(F)cc1)C(c1cc2ccccc2o1)N1CCN(C(=O)c2ccco2)CC1 (centres undefined)	/	0.3	/	/	/	/
CC(/C=C1\SC(=S)N(NC(=O)c2ccc(C)cc2)C1=O)=C\c1ccccc1	7.8	-2.8	5.4	-0.2	2.5	12.7
CCOC(=O)c1ccc(/[N+]([O-])=C/c2ccccc2)cc1	0.7	2.2	/	-2.9	-2.2	-2.9
SMILES	IDE cell activ	Granule exo inh	SKKanGAS inh	PP5 primary	IDE inh	PP1 inh
O=C(CCCn1nnnc1CN1CCOCC1)N1CCC(c2ccccc2F)C1 (centres undefined)	4.1	0.4	-4.3	/	/	/
COc1c(CC=C(C)C)cc(C2CC(=O)c3c(O)cc(O)cc3O2)cc1CC=C(C)C (centres undefined)	12.9	41.7	100.9*	3.9	2.2	-4.9
CCCCCCn1c(=O)c(C(=O)N/N=C/c2cccc(F)c2)c(O)c2ccccc21	2.5	-0.8	62.9*	0.1	-2.0	-6.1
CCOC(=O)C1=C(C)n2c(s/c(=C/c3cccc([N+](=O)[O-])c3)c2=O)=NC1c1ccc(O)c(OC)c1 (centres undefined)	-1.3	-0.6	67.4*	2.0	13.7	-4.6
CC1CCN(Cc2c(C(=O)N/N=C/c3cc(Br)ccc3O)nnn2-c2nonc2N)CC1	8.1	1.7	80.3*	-0.1	-3.9	9.2
CCCCC(=O)Nc1ccnc(-c2cccnc2)n1	0.2	-2.4	-9.2	1.2	-1.4	1.6

Source: PubChem (several laboratories)
